The values that follow come from PubChem BioAssay (Tox21).

A number with no mark means an inactive call. Records with an inconclusive call do not appear. Calls of active or inactive are those of the source. Unless noted, the call rests on the fitted dose curve; in most records, active means well fitted curve in the direction sought with a large enough effect in the repeat runs; inconclusive means weak or mixed curves; inactive means no such curve, though single readings can be large; an effect the other way counts as inactive or inconclusive.

Assay [1] is described as follows: qHTS RealTime-Glo MT Cell Viability Assay in HEK293 cells - 0 hour (AID 1224880). Further: top concentration of the series differs between compounds; nearly all actives have a fitted effect of over 45% in size. The essentials:
(§1)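 Kinetic, non-lysing viability readout. Seed HEK293 (600/well) with reagent, incubate 5 h at 37 C/5% CO2, pin 23 nL compound in DMSO, incubate at 37 C, read luminescence at 0, 8, 16, 24, 32, 40 h.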

The nature of assay [2]: A CellTox Green Cytotoxicity Assay to monitor cytotoxicity in HepG2 cells - 0 hour (AID 1224882). Further: nearly all actives have a fitted effect of over 35% in size. The essentials: (§2)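 Cytotoxicity was tracked as dead-cell DNA fluorescence in HepG2 cells treated with test compounds at 37 C; each time-point value comes from one kinetic series spanning 0, 8, 16, 24, 32 and 40 h.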
Assay [3] in a line: A CellTox Green Cytotoxicity Assay to monitor cytotoxicity in HepG2 cells - 32 hour (AID 1224883). Further: nearly all actives have a fitted effect of over 50% in size. The essentials:
as §2

The nature of assay [4]: A CellTox Green Cytotoxicity Assay to monitor cytotoxicity in HEK293 cells - 8 hour (AID 1224884). Further: nearly all actives have a fitted effect of over 35% in size. The essentials: (§3)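 Real-time, in one plate: 600 HEK293 cells/well with dead-cell DNA dye, pinned compound after 5 h, 37 C incubation over 40 h; viable cells give no appreciable fluorescence.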
Assay [5] in a line: qHTS RealTime-Glo MT Cell Viability Assay in HepG2 cells - 16 hour (AID 1224885). Further: nearly all actives have a fitted effect of over 50% in size. Summed up: (§4)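 HepG2 suspension premixed with RealTime-Glo reagents is plated at 600 cells per well and left 5 h at 37 C/5% CO2. Compounds in DMSO then go in, and bioluminescence reflecting viable cell number is recorded over 40 h.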
On the technique in general: Quantitative high-throughput screening tests each substance at several concentrations.

The nature of assay [6]: qHTS RealTime-Glo MT Cell Viability Assay in HEK293 cells - 24 hour (AID 1224886). Further: top concentration of the series differs between compounds; nearly all actives have a fitted effect of over 50% in size. Summed up:
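Reads taken at 0, 8, 16, 24, 32 and 40 h from the same wells. HEK293 cells (600/well) carried RealTime-Glo reagents from seeding, with compound added after a 5 h settle at 37 C.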

Assay [7] in a line: qHTS RealTime-Glo MT Cell Viability Assay in HEK293 cells - 8 hour (AID 1224887). Further: top concentration of the series differs between compounds; nearly all actives have a fitted effect of over 50% in size. The essentials: as §1
Assay [8] in a line: A CellTox Green Cytotoxicity Assay to monitor cytotoxicity in HEK293 cells - 16 hour (AID 1224888). Further: nearly all actives have a fitted effect of over 35% in size. Summed up: as §3
Assay [9] in a line: qHTS RealTime-Glo MT Cell Viability Assay in HepG2 cells - 0 hour (AID 1224889). Further: nearly all actives have a fitted effect of over 50% in size. Summed up:
as §4

Assay [10] is described as follows: A CellTox Green Cytotoxicity Assay to monitor cytotoxicity in HepG2 cells - 8 hour (AID 1224890). Further: nearly all actives have a fitted effect of over 45% in size. The essentials:
as §2

The nature of assay [11]: qHTS assay to identify small molecule antagonists of the estrogen receptor alpha (ER-alpha) signaling pathway using the BG1 cell line in the presence of 0.1 nM 17-beta-estradiol - cell viability counter screen (AID 1259241). Further: nearly all actives have a fitted effect of over 40% in size. Summed up:
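Following 5 days in phenol red-free medium with charcoal-stripped serum, VM7Luc4E2 cells received test compounds alongside 0.1 nM 17beta-estradiol (final) at 37C for 22 hr. Live cells were then quantified via protease-substrate fluorescence.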

Assay [12] can be described thus: qHTS assay to identify small molecule antagonists of the androgen receptor (AR) signaling pathway using the MDA cell line in the presence of 0.5 nM R1881 - cell viability counter screen (AID 1259242). Further: nearly all actives have a fitted effect of over 45% in size. The essentials: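 Cells seeded at 3,000/well and allowed 5 hr at 37C, 0% CO2 before compound transfer and R1881 (0.5 nM final) addition; 16 hr later, live-cell protease fluorescence indicated cytotoxicity.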

Assay [13] concerns the target Estrogen receptor (Homo sapiens) (UniProt P03372). The experiment in a line: qHTS assay to identify small molecule antagonists of the estrogen receptor alpha (ER-alpha) signaling pathway using the BG1 cell line in the presence of 0.1 nM 17-beta-estradiol (AID 1259244). Further: nearly all actives have a fitted effect of over 50% in size. Summed up:
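Luciferase signal from VM7Luc4E2 ERE-reporter cells, co-dosed with test compound and 0.1 nM final 17beta-estradiol for 22 h, read with ONE-Glo.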

The nature of assay [14]: qHTS assay to identify small molecule HDAC inhibitors (AID 1259364).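 Further: wild-type HCT-116 cells with endogenous class I/II HDAC activity; top concentration of the series differs between compounds; nearly all actives have a fitted effect of over 45% in size.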 Summed up:
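HCT-116 wt cells, 1,500/well, overnight attach. Compounds (DMSO) 2 h, 37 °C. HDAC-Glo I/II, 30 min RT. Luminescence.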

The nature of assay [15]: qHTS assay to identify small molecule HDAC inhibitors - cell viability counter screen (AID 1259365). Summed up: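 HCT-116 wild-type, overnight attachment; 2hr drug exposure, 37C; CellTiter-Glo luminescent ATP readout after 30min RT.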
Assay [16] can be described thus: qHTS assay to identify small molecule agonists of the sonic hedgehog signaling (Shh) pathway - cell viability counter screen (AID 1259366). Further: nearly all actives have a fitted effect of over 50% in size. The essentials: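 Compounds in DMSO were pin-transferred onto 3T3 Gli1-Luc cells that had settled 4hr; plates then stood 24hr at 37C and 5% CO2. One hour before the end, CellTiter-Fluor was added and fluorescence recorded.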

Assay [17] can be described thus: qHTS assay to identify small molecule antagonists of the sonic hedgehog signaling (Shh) pathway - cell viability counter screen (AID 1259367). Further: nearly all actives have a fitted effect of over 55% in size. The essentials: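 Conditioned medium drove Shh signaling in 3T3 Gli1-Luc cells exposed to compounds at 37C and 5% CO2. Viability was determined from CellTiter-Fluor fluorescence, with reagent incubated 1 hr after 23 hr of treatment.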

Assay [18] is described as follows: qHTS assay to identify small molecule phospholipidosis (PLD) inducers (AID 1259344; active means well fitted curve in the direction sought with a large enough effect; an effect the other way counts as inactive or inconclusive; further: potency means the concentration at half of the fitted maximal effect). The essentials: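 After 4 h attachment on collagen I, HepG2 cells were dosed with compound alongside LipidTOX Red, kept 24 h at 37 C, fixed, and imaged for lamellar phospholipid pits.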
Assay [19] can be described thus: A CellTox Green Cytotoxicity Assay to monitor cytotoxicity in HEK293 cells - 32 hour (AID 1224881). Further: nearly all actives have a fitted effect of over 40% in size. The essentials: as §3
Assay [20] concerns the target Androgen receptor (Homo sapiens) (UniProt P10275). The experiment in a line: qHTS assay to identify small molecule antagonists of the androgen receptor (AR) signaling pathway using the MDA cell line in the presence of 0.5 nM R1881 (AID 1259243). Further: nearly all actives have a fitted effect of over 50% in size. Summed up: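 Luminescence from an AR/GR-responsive MMTV-luciferase construct in MDA-kb2 breast carcinoma cells, read 30 min after ONE-Glo, following 16 hr co-treatment with compounds and 0.5 nM R1881.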

Chain of Estrogen receptor (Homo sapiens) (P03372 whole entry, looked up): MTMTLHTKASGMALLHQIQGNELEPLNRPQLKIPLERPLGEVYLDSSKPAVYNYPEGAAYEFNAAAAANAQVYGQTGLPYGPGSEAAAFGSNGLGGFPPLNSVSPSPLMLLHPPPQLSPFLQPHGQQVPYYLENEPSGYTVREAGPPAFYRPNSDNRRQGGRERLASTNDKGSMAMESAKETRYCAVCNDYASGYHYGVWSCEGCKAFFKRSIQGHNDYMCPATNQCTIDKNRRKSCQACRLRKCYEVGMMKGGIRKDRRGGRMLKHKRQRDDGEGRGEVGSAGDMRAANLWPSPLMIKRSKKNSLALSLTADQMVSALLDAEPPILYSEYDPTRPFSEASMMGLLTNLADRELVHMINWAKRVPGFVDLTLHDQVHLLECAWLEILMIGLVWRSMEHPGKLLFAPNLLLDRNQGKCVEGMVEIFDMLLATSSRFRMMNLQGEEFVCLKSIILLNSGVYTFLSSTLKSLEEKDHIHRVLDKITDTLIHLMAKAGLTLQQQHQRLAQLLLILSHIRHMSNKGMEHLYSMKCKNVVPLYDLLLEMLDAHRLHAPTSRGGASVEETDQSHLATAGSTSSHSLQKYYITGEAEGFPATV
Chain of Androgen receptor (Homo sapiens) (P10275 whole entry, looked up): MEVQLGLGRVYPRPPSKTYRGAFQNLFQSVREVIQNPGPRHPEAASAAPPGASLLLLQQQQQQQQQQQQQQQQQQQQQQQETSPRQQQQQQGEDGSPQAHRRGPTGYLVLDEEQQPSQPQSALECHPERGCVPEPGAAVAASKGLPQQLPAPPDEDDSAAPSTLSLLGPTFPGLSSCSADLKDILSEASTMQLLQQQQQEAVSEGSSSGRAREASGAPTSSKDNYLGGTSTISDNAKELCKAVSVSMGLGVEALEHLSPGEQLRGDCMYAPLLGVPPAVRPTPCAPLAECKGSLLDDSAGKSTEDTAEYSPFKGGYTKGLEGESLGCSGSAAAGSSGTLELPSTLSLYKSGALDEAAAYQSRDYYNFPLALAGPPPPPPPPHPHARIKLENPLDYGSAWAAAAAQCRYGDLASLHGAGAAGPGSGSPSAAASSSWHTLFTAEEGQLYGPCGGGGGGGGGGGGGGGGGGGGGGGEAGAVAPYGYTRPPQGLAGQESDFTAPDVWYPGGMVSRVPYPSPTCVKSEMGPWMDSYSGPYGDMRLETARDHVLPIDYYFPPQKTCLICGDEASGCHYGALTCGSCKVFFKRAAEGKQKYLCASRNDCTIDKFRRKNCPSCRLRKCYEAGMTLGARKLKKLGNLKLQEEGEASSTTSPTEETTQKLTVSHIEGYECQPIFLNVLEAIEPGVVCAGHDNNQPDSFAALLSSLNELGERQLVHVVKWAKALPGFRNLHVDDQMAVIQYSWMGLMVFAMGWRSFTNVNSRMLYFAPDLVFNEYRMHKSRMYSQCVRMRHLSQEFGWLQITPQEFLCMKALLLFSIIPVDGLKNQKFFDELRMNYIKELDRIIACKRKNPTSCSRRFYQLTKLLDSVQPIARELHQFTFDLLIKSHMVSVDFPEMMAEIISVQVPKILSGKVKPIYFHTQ

For `CCC(=O)Nc1cccc(N)c1`, the outcome in assay [1], in [5], in assay [11], in assay [12], in [13] and in [15] was inactive. Also, in assay [17], the outcome was inactive. Besides, the Potency result in [2], in [3], in assay [4], in assay [6], in assay [7] and in [8] was “inactive” each time. Moreover, the Potency entry in assay [9], in assay [10], in assay [14] and in [16] was “inactive” each time.
Consider `Nc1nc(F)nc2c1ncn2[C@@H]1O[C@H](CO)[C@@H](O)[C@@H]1O`, for which the call in [1], in assay [5], in [11], in assay [12] and in [17] was inactive. In addition, the Potency entry in assay [2], in assay [3], in assay [4], in assay [6], in [7] and in [8] was “inactive” throughout. Further, the Potency entry in assay [9], in assay [10], in [18] and in assay [16] was “inactive” each time.
`C[N+](C)(C)CC[N+]1(C)Cc2c(Cl)c(Cl)c(Cl)c(Cl)c2C1`: the outcome in [1], in [5], in [11], in assay [12], in assay [13] and in assay [15] was inactive. In addition, in assay [17], the call was inactive. The Potency result in [2], in assay [3], in assay [4], in [6], in assay [7] and in assay [8] was “inactive” throughout. The Potency result in assay [9], in assay [10], in assay [18], in [14] and in assay [16] was “inactive” each time.
`NS(=O)(=O)c1cc2c(cc1Cl)NC(CSCc1ccccc1)=NS2(=O)=O`: the compound was called inactive in assay [1], in assay [5], in assay [11], in assay [12], in assay [13] and in assay [15]. For the same compound, the result in assay [17] was inactive. The Potency entry in assay [2], in [3], in [4], in assay [6], in assay [7] and in [8] was “inactive” in each case. The Potency entry in assay [9], in assay [10], in assay [18], in assay [14] and in [16] was “inactive” each time.
Turning to `CCCCCN(CCCCC)C(=O)C(CCC(=O)O)NC(=O)c1ccc(Cl)c(Cl)c1` (configuration not stated), the outcome in assay [1], in assay [5], in assay [11], in [12], in [15] and in assay [17] was inactive. Besides, the Potency entry in [19], in [3], in [4], in assay [7], in [8] and in assay [9] was “inactive” each time. Also, the Potency result in [10], in assay [20], in assay [18], in [14] and in assay [16] was “inactive” each time.
In the case of `Cc1c(C)n(CCN(C)C)c2ccc(C(=O)OCCN(C)C)cc12`, the call in assay [1], in [5], in [12], in assay [13], in assay [15] and in assay [17] was inactive. Moreover, the Potency entry in assay [19], in assay [3], in assay [4], in [7], in [8] and in [9] was “inactive” throughout. The Potency entry in assay [10] and in assay [14] was “inactive” throughout. The Potency in assay [18] was 11.2 µM (active).
Regarding `CCCCCCC(CCCCCCCCCCC(=O)OCC(COC(C)=O)OC(C)=O)OC(C)=O` (configuration not stated), the outcome in assay [1], in assay [5], in assay [11], in assay [12], in assay [13] and in [15] was inactive. Moreover, in [17], the outcome was inactive. The Potency result in [2], in assay [3], in assay [4], in assay [6], in [7] and in assay [8] was “inactive” throughout. The Potency entry in [9], in [10] and in [14] was “inactive” throughout.
In the case of `Nc1[nH]c(=O)ncc1F`, the call in [1], in [11], in [12], in assay [13], in assay [15] and in assay [17] was inactive. In addition, the Potency result in assay [19], in [3], in [4], in [6], in assay [7] and in assay [8] was “inactive” each time. Also, the Potency entry in [9], in assay [10], in assay [18] and in assay [14] was “inactive” in each case.
